High-throughput results as filed in PubChem.
Rows were chosen to be rich in hits. Some 2.4% of all compounds tested hit in one or more screens of this group.
AmpC inh det: Promiscuous and Specific Inhibitors of AmpC Beta-Lactamase (assay with detergent). P00811. purified AmpC, nitrocefin hydrolysis with detergent. Potency, µM (doses to about 28.7 µM), without a hit: at the top dose activity change, negative = inhibition. actives 0.09% (n = 71,000). AID 584, 2007; active = well fitted curve in the direction sought with a large enough effect; inconclusive = small, poorly fitted or top-dose-only effect; also: % is scaled to controls: 0 for no effect and ±100 for the full control effect
Target sequence (P00811 whole entry, looked up): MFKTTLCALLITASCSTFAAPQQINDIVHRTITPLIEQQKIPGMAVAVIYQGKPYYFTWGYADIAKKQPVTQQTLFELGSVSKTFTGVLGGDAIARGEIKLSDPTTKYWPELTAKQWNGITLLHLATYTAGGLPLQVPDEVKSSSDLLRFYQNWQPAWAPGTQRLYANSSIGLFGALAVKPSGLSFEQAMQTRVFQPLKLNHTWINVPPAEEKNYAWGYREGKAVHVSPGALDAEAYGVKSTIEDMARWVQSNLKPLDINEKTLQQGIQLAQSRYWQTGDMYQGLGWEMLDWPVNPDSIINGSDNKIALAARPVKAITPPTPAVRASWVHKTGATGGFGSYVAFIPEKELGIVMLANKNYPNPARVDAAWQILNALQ
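E. coli AmpC (5.3 nM) in 20 mM phosphate pH 7.0 with 0.01% Triton X-100, preincubated 15 min RT with compound; nitrocefin (2 uL of 800 uM stock) hydrolysis followed by 480 nm absorbance every 20 s over 4 min.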
LT uptake inh: qHTS Assay for Anthrax Lethal Toxin Internalization | Cells, anthrax lethal toxin internalization, FRET ratio (460/530) | Potency, µM (top dose mostly 40 µM), without a hit: top-dose activity change, negative = inhibition, usual class: inhibitors | actives 0.67% (n = 70,000) | AID 912, 2007; also: % is scaled to controls: 0 for no effect and ±100 for the full control effect; nearly all actives have a fitted effect of over 50% in size
AmpC nodet inh: Promiscuous and Specific Inhibitors of AmpC Beta-Lactamase (assay without detergent); AmpC nitrocefin hydrolysis, absorbance 480 nm, no detergent; Potency, µM (highest dose often 28.7 µM), inactives show at the top dose activity change, negative = inhibition; actives 1.8% (n = 71,000); also: % of control where 0% means no effect
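Enzyme, pH 7.0 phosphate. Compound titrations were pre-incubated with AmpC for 15 min at room temperature before nitrocefin (stock 800 uM) addition; product formation was recorded at 480 nm every 20 s for 4 min.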
Prx2 Sm inh: Schistosoma Mansoni Peroxiredoxins (Prx2); Schistosoma mansoni peroxiredoxin 2 (Prx2); actives 0.07% (n = 65,000); AID 448, 2006; Potency, µM; S. mansoni Prx2 activity coupled to TGR/GSH (TGR is thioredoxin glutathione reductase), NADPH fluorescence loss, qHTS
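Purified S. mansoni TGR and Prx2 in pH 7.4 phosphate buffer with EDTA and Tween-20 were preincubated with compounds for 15 min. Further NADPH/GSH was added, then a 2.5 mM H2O2 aliquot initiated turnover, followed kinetically by NADPH fluorescence.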
Active calls of the source: *; ? = inconclusive; · = no result given; [ ] = remark or other dose. Unless noted, calls follow the shape of the full dose curve. Potency is read from the fitted curve at half-maximal effect.

SMILES	AmpC inh det	LT uptake inh	AmpC nodet inh	Prx2 Sm inh
CCOC(=O)C1CCCN(c2c(N3CCN(C4CCCCC4)CC3)c(=O)c2=O)C1 (configuration not stated)	9.2%	-12.0%	59.1%	>57
OC(COc1ccc(Cl)cc1)CN1CCCCC1 (configuration not stated)	1.0%	-16.8%	-1.9%	>57
O=c1c2ccccc2oc2cc(O)c([C@@H]3COC[C@@H](CO)[C@@H](O)[C@@H](O)[C@H]3O)c(O)c12	1.2%	?	-7.6%	>57
C=CC(C)(C)c1[nH]c2ccccc2c1C1=C(O)C(=O)C(c2c[nH]c3c(CC=C(C)C)cccc23)=C(O)C1=O	?	25.1µM*	?	>11.4
Nc1ncn([C@@H]2O[C@@H](CO)[C@@H](O)[C@H]2O)c(=O)n1	-2.7%	-20.8%	1.2%	>57
N#Cc1c(-c2ccc(Cl)cc2Cl)nc2n(c1=O)CCS2	-0.3%	?	10µM*[single pt active]	>57
CCOC(=O)N1CCC(NC(=O)c2cc3c(-c4ccc(Cl)cc4)nn(C)c3s2)CC1	11.2%	-2.3%	3.98µM*[single pt active]	>57
CCC/C=C(\CCC)C(NS(=O)(=O)c1ccc(C(F)(F)F)cc1)c1ccccc1 (configuration not stated)	10.0%	-28.3%	-9.0%	>57
CC(=O)[O-].CC(=O)[O-].O.O.O.[Pb+2]	12.2%	-6.4%	5.2%	·
O=C(Nc1ccc(Cc2ccncc2)cc1)c1ccc(Br)o1	-4.4%	-15.2%	3.0%	>57
CCCS(=O)(=O)c1nnnn1-c1cccc(OC)c1	-7.0%	3.16µM*	-8.5%	>57
Cc1oc2c(O)c(O)ccc2c(=O)c1-c1cnn(-c2ccccc2)c1	2.6%	7.94µM*	-7.4%	·
O=C(COc1ccc(Cl)cc1)Nc1nc(-c2cccs2)cs1	1.3%	10µM*	?	>57
COCCCNCC(=O)Nc1ccc(OC(F)(F)F)cc1	-6.2%	-27.8%	3.4%	>57
CN(Cc1ccccc1)C(=O)CCC(=O)N(C)Cc1ccccc1	-1.2%	-1.4%	39.3%	·
CC(=O)[C@@H]1CC[C@@H]2[C@@H]3CC=C4C[C@H](OS(=O)(=O)O)CC[C@@]4(C)[C@H]3CC[C@]21C	-3.9%	?	-12.5%	>57
C[C@H]1[C@H](O)[C@@H](C)C=CC=CC=CC=CC=CC=CC=C[C@H](O[C@@H]2O[C@@H](C)[C@H](O)[C@@H](N)[C@@H]2O)C[C@@H]2O[C@](O)(C[C@@H](O)C[C@@H](O)[C@@H](O)CC[C@@H](O)C[C@@H](O)CC(=O)O[C@H]1C)C[C@H](O)[C@H]2C(=O)O	-5.2%[5.75 µM]	?	102.6%[5.75 µM]	>57
Cc1cc(=O)n2nc(N3CCC(C(=O)NC4CCCc5ccccc54)CC3)sc2n1 (configuration not stated)	14.7%	5.1%	64.7%	>57
CN1CCN(C(=O)C2CCN(S(=O)(=O)c3ccc4c(c3)oc(=O)n4C)CC2)CC1	9.3%	1.6%	3.98µM*[single pt active]	>57
Cc1ccc(-c2noc(CN3CCC(C(N)=O)CC3)n2)cc1	-2.2%	-15.2%	-3.6%	>57
Cc1cc(C(=O)CSc2nnc(-c3cccc(F)c3)n2N)c(C)n1Cc1ccc2c(c1)OCO2	9.5%	-14.4%	15.8µM*[single pt active]	>57
Cn1cnc([N+](=O)[O-])c1Sc1nc(N)nc2c1ncn2[C@H]1C[C@H](O)[C@@H](CO)O1	-1.7%[5.75 µM]	7.5%[8 µM]	2.3%[5.75 µM]	>57
O=C(Cn1ncc2c(=O)oc3ccccc3c21)N1CCCc2ccccc21	-1.5%	-4.2%	14.8%	>57
Cc1ccc(NC(=O)C2CCCN(S(=O)(=O)c3ccc4c(c3)oc(=O)n4C)C2)nc1 (configuration not stated)	13.9%	2.9%	3.98µM*[single pt active]	>57
N=C1Sc2ccccc2C2=NCCCN12	-1.1%	0.0251µM*	-13.3%	>57
SMILES	AmpC inh det	LT uptake inh	AmpC nodet inh	Prx2 Sm inh
COc1ccccc1S(=O)(=O)Cc1ccc(C(=O)N2CCN(c3ccccn3)CC2)o1	10.9%	-13.0%	3.98µM*[single pt active]	>57
CC(=O)OCC1=C(C(=O)O)N2C(=O)[C@@H](NC(=O)Cc3cccs3)[C@@H]2SC1	-7.6%[12.8 µM]	-2.7%[3.58 µM]	-8.5%[12.8 µM]	>57
CCc1ccccc1N1CSC2=C(C#N)C(c3ccccc3F)CC(=O)N2C1 (configuration not stated)	1.9%	-1.3%	12.6µM*[single pt active]	·
O=C(Nc1cccc(-c2nc3ncccc3o2)c1)c1cc2ccccc2o1	4.7%	3.16µM*	84.3%	>57
Cc1cccc(C2CC(c3ccc(F)cc3)Nc3nc(N)nn32)c1 (configuration not stated)	10.5%	7.8%	3.98µM*[single pt active]	>57
O=C1CSC2(CCN(CCCN3c4ccccc4Sc4ccc(Cl)cc43)CC2)N1	-4.8%[5.75 µM]	7.0%[8 µM]	69.2%[5.75 µM]	>57
COCCCNC(=O)c1cc2c(-c3ccc(Cl)cc3)nn(C)c2s1	6.0%	-14.4%	142.8%	>57
